A short description of test [1]: qHTS profiling for inhibitors of Plasmodium falciparum proliferation (AID 504749).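 As to activity, negative = inhibition: 0% = DMSO vehicle and full inhibition = artemisinin control.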 As to all read-outs here: nearly all actives have a fitted effect of over 60% in size. The following applies: P. falciparum in erythrocytes, SYBR Green DNA, 72 h; for activity, negative = inhibition: at 28.7 µM (top of the series). Put shortly: (§1)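 Quantitative HTS: compounds pinned into medium, infected erythrocytes added (0.3% parasitemia, 2.5% hematocrit), 72 h culture at 37 C under 5% CO2. Saponin/Triton lysis with SYBR Green I, overnight RT, then fluorescence read.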
For orientation: qHTS replaces the single test concentration by a dilution series.

In the next test the test system is 3D7. Described as above. The following applies: P. falciparum in erythrocytes, SYBR Green DNA, 72 h; series mostly up to 28.7 µM. Put shortly: as §1
For another test, the system named is 7G8. Described as above. The following applies: P. falciparum in erythrocytes, SYBR Green DNA, 72 h; series mostly up to 28.7 µM. In outline: as §1
The test system of a further test is AA1029. The test is described as above. The following applies: P. falciparum in erythrocytes, SYBR Green DNA, 72 h; series mostly up to 28.7 µM. In outline: as §1
A further test deals with AS120. The description is as above. As to conditions: P. falciparum in erythrocytes, SYBR Green DNA, 72 h; series mostly up to 28.7 µM. Put shortly:
as §1

The subject of a further test is ATS189. The test is described as above. As to conditions: P. falciparum in erythrocytes, SYBR Green DNA, 72 h; series mostly up to 28.7 µM. In outline:
as §1

Another test deals with ATS95. The test is described as above. As to conditions: P. falciparum in erythrocytes, SYBR Green DNA, 72 h; series mostly up to 28.7 µM. Put shortly: as §1
The subject of the next test is C2A. Described as above. The following applies: P. falciparum in erythrocytes, SYBR Green DNA, 72 h; series mostly up to 28.7 µM. In outline:
as §1

For a further test, the system named is CP185. Described as above. The following applies: P. falciparum in erythrocytes, SYBR Green DNA, 72 h; series mostly up to 28.7 µM. Put shortly: as §1
Another test deals with CP191. The description is as above. The following applies: P. falciparum in erythrocytes, SYBR Green DNA, 72 h; series mostly up to 28.7 µM. In outline:
as §1

Records with an inconclusive call do not appear. Values without a mark were called inactive. Calls of active or inactive are those of the source. Calls follow the shape of the dose curve; as a rule, active = well fitted inhibition curve with a large enough effect; inconclusive = small, poorly fitted or top-dose-only effect; inactive = flat fitted curve, though single readings scatter.
Potency is read from the fitted curve at half-maximal effect.

With `Clc1ccccc1Cl`, the activity, negative = inhibition in test [1] (parasite line A) was 6.5%. Further, the Potency entry in the test with 3D7, in the test with 7G8, with AA1029, in the test on AS120, with ATS189 and in the test on ATS95 was “inactive” in each case. Moreover, the Potency result in the test with C2A, in the test with CP185 and in the test with CP191 was “inactive” throughout.
Regarding `Clc1ccc(C2(Cn3cncn3)OCCO2)c(Cl)c1`, the activity, negative = inhibition in [1] (parasite line A) was 8.04%; in [1] (parasite line B), -7.5%. In addition, the Potency entry in the test on 3D7, in the test with AA1029, with AS120, in the test with ATS189, in the test with ATS95 and with C2A was “inactive” throughout. Further, the Potency result in the test on CP185 and in the test with CP191 was “inactive” each time.
On to `OC(c1ccccc1)(c1ccccc1)C1CN2CCC1CC2` (stereo unspecified), for which the activity, negative = inhibition in [1] (parasite line A) is 2.79%; in [1] (parasite line B), -0.359%. The Potency result with 3D7, in the test on AS120, in the test on ATS189, in the test on ATS95, in the test with C2A and in the test with CP185 was “inactive” throughout.
With `O=C1CN=C(c2ccccc2)c2cc(Cl)ccc2N1CC1CC1`, the activity, negative = inhibition is -5.97% in [1] (parasite line A) and -9.8% in [1] (parasite line B). In addition, the Potency entry with AA1029, with ATS189, in the test with ATS95, in the test on C2A, in the test with CP185 and with CP191 was “inactive” each time.
Take `CNC(=O)Oc1ccccc1C(=O)Nc1ccccc1`: the Potency in test [1] (parasite line B) was 11.2 µM (active); in the test with 7G8 it was 10 µM (active). For the same compound, the Potency result in the test with 3D7, with C2A and with CP185 was “inactive” in each case.

(Values after PubChem BioAssay (NCATS).)
